Results filed as inconclusive are left out. The source made the active and inactive calls. Unless noted, calls follow the shape of the full dose curve.
Experiment: Validation of Assay for Modulators of Lamin A Splicing (AID 1459; active = well fitted curve in the direction sought with a large enough effect in the signal ratio; the % refers to the signal ratio;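 also: cells exposed to compound for two days before reading; 0% is about no effect; ratio rise marks activators and ratio drop marks inhibitors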)
Conditions: Lamin A splicing dual RFP/GFP fluorescence reporter; series mostly up to 9.22 µM
Procedure, shortened: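 Dual-reporter HeLa S3 line (lamin A-EGFP minigene, DsRed2) treated with compounds 48 hrs, 0.5% DMSO final. Endpoint: EGFP/DsRed2 total intensity ratio from laser-scanning microplate cytometry.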

| SMILES | outcome |
| --- | --- |
| CC(C)NCC(O)c1ccc(NS(C)(=O)=O)cc1 (stereo not drawn) | inactive |
| CCN1CCCC1CNC(=O)c1cc(S(N)(=O)=O)ccc1OC (stereo not drawn) | inactive |
| OCc1ccc(-c2nn(Cc3ccccc3)c3ccccc23)o1 | inactive |
| CCN(CC)CC#CCOC(=O)C(O)(c1ccccc1)C1CCCCC1 (stereo not drawn) | inactive |
| CC1=C(C(=O)O)N2C(=O)[C@@H](NC(=O)C(N)c3ccccc3)[C@H]2SC1 (stereo partly drawn) | inactive |
| CCCCS(=N)(=O)CCC(N)C(=O)O (stereo not drawn) | inactive |
| O=C(O)C1CCCN(CCC=C(c2ccccc2)c2ccccc2)C1 (stereo not drawn) | inactive |

Experiment: qHTS Assay for Lipid Storage Modulators (AID 1519); also: % is scaled to controls: 0 for no effect and ±100 for the full control effect
Conditions: Drosophila S3 cells, BODIPY lipid droplet/cell ratio, laser cytometry; at 25.7 µM (top of the series); cells loaded with oleic acid
Procedure, shortened: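 Cells seeded at 5,000 per well were treated with compounds over a concentration series and loaded with oleic acid (400 uM, as added). Lipid droplet fluorescence (488 nm excitation, 500-530 nm channel) was read by laser-scanning cytometry and normalized to 20 uM Triacsin C.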

| SMILES | activity change, negative = inhibition |
| --- | --- |
| COc1ccc2c(c1)c(CC(=O)OCC(=O)O)c(C)n2C(=O)c1ccc(Cl)cc1 | 1.43% (inactive) |
| Nc1[nH]c(=O)ncc1F | 0.855% (inactive) |
| Clc1ccccc1CN1CCc2sccc2C1 | -0.65% (inactive) |
| COC(=O)Nc1nc2ccc(C(=O)c3ccccc3)cc2[nH]1 | -15.3% (inactive) |
| CCOC(=O)c1ccc(OC(=O)CCCCCN=C(N)N)cc1 | 1.48% (inactive) |
| CCCOc1ccc(C(=O)OCCN(CC)CC)cc1N | -0.0947% (inactive) |
| CNNCc1ccc(C(=O)NC(C)C)cc1 | 1.45% (inactive) |
| CCCCOc1ccc(CC(=O)NO)cc1 | 0.283% (inactive) |
| Cc1cccc(N(C)C(=S)Oc2ccc3ccccc3c2)c1 | 1.79% (inactive) |

Same assay, conditions: Drosophila S3 cells, BODIPY lipid droplet/cell ratio, laser cytometry; at 57.5 µM (top of the series); cells loaded with oleic acid

| SMILES | activity change, negative = inhibition |
| --- | --- |
| NC(=O)N1c2ccccc2CC(=O)c2ccccc21 | 6.03% (inactive) |
| CN1CCCC(n2nc(Cc3ccc(Cl)cc3)c3ccccc3c2=O)CC1 (stereo not drawn) | 4.52% (inactive) |
| NCCCC(O)(P(=O)(O)O)P(=O)(O)O | 6.27% (inactive) |
| CNS(=O)(=O)Cc1ccc2[nH]cc(CCN(C)C)c2c1 | 8.81% (inactive) |
| S=P(N1CC1)(N1CC1)N1CC1 | 7.1% (inactive) |
| C1CCC(C(CC2CCCCN2)C2CCCCC2)CC1 (stereo not drawn) | -9.69% (inactive) |
| CCN1CCCC1CNC(=O)c1cc(S(N)(=O)=O)ccc1OC (stereo not drawn) | 2.89% (inactive) |
| O=c1oc2c(O)c(O)cc3c(=O)oc4c(O)c(O)cc1c4c23 | 8.32% (inactive) |
| Oc1c(Cl)cc(Cl)c2cccnc12 | -20.1% (inactive) |
| CC1=C(C(=O)O)N2C(=O)[C@@H](NC(=O)C(N)c3ccccc3)[C@H]2SC1 (stereo partly drawn) | 1.54% (inactive) |
| COC(=O)Nc1nc2ccc(S(=O)c3ccccc3)cc2[nH]1 (stereo not drawn) | 10.3% (inactive) |
| CC(=O)CC(c1ccccc1)c1c(O)c2ccccc2oc1=O (stereo not drawn) | 15.6% (inactive) |
| OC(Cn1cncn1)(Cn1cncn1)c1ccc(F)cc1F | 11.9% (inactive) |
| COc1ccc(C(=O)CC(=O)c2ccc(C(C)(C)C)cc2)cc1 | 1.96% (inactive) |
| O=S(=O)(c1cccc2cnccc12)N1CCCNCC1 | -2.33% (inactive) |
| COC(=O)Nc1nc2ccc(Sc3ccccc3)cc2[nH]1 | 4.46% (inactive) |
| CN(C)CCc1c[nH]c2ccc(CS(=O)(=O)N3CCCC3)cc12 | 5.82% (inactive) |
| CCCc1cc(C(N)=S)ccn1 | 6.18% (inactive) |
| CC[C@H](NC(C)C)[C@H](O)c1ccc(O)c2[nH]c(=O)ccc12 | -1.12% (inactive) |
| O=S(=O)(O)CCS | 4.92% (inactive) |
| CCCCS(=N)(=O)CCC(N)C(=O)O (stereo not drawn) | 7.27% (inactive) |
| CCCCCCNC(=O)n1cc(F)c(=O)[nH]c1=O | 8.3% (inactive) |
